In article PMC7862700, “An all-to-all approach to the identification of sequence-specific readers for epigenetic DNA modifications on cytosine”:

Experiments:
Assay in all cases: DAPPL (digital affinity profiling via proximity ligation, sequencing); 10 mM Tris-HCl pH 7.5, 50 mM NaCl, 1 mM DTT, 4% glycerol, room temperature, 30 min; GST-TFs on glutathione beads, 16-mer random dsDNA library, 0.1% formaldehyde crosslink after washing; high values mean tight binding
FLI1 = target: T1, FLI1 (Homo sapiens, UniProt Q01543 1-452); conditions: protein: recombinant; tags: N-terminal GST; dsDNA, one strand shown
T1 sequence: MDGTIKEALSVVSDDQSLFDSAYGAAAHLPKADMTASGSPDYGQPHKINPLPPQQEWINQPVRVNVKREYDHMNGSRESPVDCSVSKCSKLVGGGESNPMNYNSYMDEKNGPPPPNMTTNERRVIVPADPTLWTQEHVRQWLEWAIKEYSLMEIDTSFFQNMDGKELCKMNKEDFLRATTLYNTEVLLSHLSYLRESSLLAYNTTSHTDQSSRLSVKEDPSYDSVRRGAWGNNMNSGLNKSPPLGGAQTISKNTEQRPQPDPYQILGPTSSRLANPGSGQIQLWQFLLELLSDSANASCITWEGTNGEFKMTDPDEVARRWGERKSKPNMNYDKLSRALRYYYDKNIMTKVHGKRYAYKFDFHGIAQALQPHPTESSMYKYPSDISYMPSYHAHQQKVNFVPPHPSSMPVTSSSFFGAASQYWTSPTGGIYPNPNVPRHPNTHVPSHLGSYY
How it was run: (§1)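 The binding signal reported is, for every hexamer, its read frequency for a factor over its read frequency for the tag-only sample. Reads came from pools of yeast-expressed, GST-fused human transcription factors on glutathione beads, barcoded with DNA and mixed with that sample, which were incubated with 200 nmole of a random double-stranded 16-mer DNA library in Tris/NaCl/DTT/glycerol buffer at room temperature for 30 min. After washing, the pools were crosslinked with 0.1% formaldehyde, proximity-ligated with BsaI/T4 ligase for 1 h at 37 °C, PCR-amplified and sequenced on an Illumina NextSeq500.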

ELK1 = target: T2, ELK1 (Homo sapiens, UniProt P19419 1-428); conditions: protein: recombinant; tags: N-terminal GST; dsDNA, one strand shown
T2 sequence: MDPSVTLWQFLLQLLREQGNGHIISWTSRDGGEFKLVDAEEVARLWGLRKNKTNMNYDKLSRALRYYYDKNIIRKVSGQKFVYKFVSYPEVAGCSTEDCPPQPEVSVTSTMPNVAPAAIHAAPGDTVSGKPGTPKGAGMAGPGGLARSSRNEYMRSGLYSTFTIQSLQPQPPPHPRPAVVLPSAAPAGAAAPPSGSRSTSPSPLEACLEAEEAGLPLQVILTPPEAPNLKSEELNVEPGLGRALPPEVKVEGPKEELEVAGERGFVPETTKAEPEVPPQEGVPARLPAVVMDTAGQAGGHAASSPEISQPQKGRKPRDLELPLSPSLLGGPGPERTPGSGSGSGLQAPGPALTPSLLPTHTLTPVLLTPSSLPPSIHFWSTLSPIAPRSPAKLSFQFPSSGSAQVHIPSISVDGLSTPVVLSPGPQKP
How it was run: as §1

GABPA = target: T3, GABPA (Homo sapiens, UniProt Q06546 1-454); conditions: protein: recombinant; tags: N-terminal GST; dsDNA, one strand shown
T3 sequence: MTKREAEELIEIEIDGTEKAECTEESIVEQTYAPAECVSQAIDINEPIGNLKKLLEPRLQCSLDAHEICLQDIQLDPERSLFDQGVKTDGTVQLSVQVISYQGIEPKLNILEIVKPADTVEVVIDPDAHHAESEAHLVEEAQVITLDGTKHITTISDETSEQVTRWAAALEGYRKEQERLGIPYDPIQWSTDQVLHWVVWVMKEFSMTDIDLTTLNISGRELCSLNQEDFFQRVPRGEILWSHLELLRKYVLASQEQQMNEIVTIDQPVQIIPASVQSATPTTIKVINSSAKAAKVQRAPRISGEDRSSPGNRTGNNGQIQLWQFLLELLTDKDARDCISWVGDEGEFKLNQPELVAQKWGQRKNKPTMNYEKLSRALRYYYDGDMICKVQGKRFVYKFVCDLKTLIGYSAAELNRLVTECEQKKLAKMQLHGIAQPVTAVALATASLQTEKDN
How it was run: as §1

ERG = target: T4, ERG (Homo sapiens, UniProt P11308 1-479); conditions: protein: recombinant; tags: N-terminal GST; dsDNA, one strand shown
T4 sequence: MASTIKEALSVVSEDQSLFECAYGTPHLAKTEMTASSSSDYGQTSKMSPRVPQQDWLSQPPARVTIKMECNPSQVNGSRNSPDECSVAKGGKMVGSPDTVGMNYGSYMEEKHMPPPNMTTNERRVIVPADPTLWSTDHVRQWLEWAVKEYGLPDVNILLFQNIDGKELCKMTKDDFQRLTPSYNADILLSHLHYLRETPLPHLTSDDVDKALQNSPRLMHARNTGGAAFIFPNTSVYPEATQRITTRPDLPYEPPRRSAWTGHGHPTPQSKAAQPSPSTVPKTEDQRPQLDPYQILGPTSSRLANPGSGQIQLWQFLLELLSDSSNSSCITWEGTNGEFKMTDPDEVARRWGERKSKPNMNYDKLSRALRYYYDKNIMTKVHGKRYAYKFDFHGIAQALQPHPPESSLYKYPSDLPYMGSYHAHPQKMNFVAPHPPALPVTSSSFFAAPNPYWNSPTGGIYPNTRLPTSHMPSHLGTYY
How it was run: as §1

ELF1 = ELF1 (Homo sapiens, UniProt P32519 1-619); conditions: protein: recombinant; tags: N-terminal GST; dsDNA, one strand shown
Chain of ELF1 (P32519 whole entry): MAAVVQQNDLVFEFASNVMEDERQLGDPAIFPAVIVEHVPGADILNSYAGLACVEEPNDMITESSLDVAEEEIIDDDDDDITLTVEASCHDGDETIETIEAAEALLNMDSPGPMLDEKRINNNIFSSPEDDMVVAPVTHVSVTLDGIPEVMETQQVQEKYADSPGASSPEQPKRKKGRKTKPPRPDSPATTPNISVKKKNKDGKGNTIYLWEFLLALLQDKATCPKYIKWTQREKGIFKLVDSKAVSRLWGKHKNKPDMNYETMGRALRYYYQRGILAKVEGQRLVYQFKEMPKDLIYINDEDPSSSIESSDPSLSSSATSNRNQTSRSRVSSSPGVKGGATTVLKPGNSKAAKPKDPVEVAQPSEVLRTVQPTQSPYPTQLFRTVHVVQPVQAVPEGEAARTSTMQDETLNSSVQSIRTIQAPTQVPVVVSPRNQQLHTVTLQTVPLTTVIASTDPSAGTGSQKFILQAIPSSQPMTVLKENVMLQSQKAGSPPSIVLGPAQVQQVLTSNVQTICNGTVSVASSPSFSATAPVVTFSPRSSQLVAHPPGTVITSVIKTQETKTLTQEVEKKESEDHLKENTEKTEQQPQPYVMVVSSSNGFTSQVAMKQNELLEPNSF
How it was run: as §1

EHF = target: T5, EHF (Homo sapiens, UniProt Q9NZC4 1-300); conditions: protein: recombinant; tags: N-terminal GST; dsDNA, one strand shown
T5 sequence: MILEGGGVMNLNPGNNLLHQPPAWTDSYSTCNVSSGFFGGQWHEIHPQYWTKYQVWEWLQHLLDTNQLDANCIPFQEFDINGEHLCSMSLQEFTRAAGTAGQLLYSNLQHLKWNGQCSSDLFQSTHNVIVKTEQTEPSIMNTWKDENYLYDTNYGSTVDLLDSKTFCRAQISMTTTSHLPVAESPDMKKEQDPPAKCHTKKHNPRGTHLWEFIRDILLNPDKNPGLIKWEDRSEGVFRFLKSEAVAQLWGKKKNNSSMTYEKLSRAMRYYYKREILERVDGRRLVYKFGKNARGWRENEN
How it was run: as §1

SPI1 = SPI1 (Homo sapiens, UniProt P17947 1-270); conditions: protein: recombinant; tags: N-terminal GST; dsDNA, one strand shown
How it was run: as §1

SPIB = SPIB (Homo sapiens, UniProt Q01892 1-262); conditions: protein: recombinant; tags: N-terminal GST; dsDNA, one strand shown
Chain of SPIB (Q01892 whole entry): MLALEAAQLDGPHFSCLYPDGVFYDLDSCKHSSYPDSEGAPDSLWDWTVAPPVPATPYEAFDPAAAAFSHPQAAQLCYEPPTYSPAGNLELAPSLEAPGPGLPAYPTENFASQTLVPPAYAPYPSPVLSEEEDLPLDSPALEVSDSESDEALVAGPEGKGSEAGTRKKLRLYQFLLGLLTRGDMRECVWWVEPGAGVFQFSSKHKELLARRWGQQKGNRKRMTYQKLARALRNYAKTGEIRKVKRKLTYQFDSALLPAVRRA
How it was run: as §1

ELK3 = target: T6, ELK3 (Homo sapiens, UniProt P41970 1-407); conditions: protein: recombinant; tags: N-terminal GST; dsDNA, one strand shown
T6 sequence: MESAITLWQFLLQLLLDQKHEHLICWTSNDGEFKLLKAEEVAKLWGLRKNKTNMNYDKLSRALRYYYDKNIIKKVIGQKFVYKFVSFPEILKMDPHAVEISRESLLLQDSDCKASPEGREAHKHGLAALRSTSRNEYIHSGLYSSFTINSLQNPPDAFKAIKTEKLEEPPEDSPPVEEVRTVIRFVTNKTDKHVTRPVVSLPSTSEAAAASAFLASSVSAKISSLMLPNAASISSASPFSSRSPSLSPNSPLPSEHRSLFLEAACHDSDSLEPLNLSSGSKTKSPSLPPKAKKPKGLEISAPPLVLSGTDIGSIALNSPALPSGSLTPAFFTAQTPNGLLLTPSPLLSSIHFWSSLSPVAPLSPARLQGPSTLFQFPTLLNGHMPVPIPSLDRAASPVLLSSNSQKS
How it was run: as §1

FEV = target: T7, FEV (Homo sapiens, UniProt Q99581 1-238); conditions: protein: recombinant; tags: N-terminal GST; dsDNA, one strand shown
T7 sequence: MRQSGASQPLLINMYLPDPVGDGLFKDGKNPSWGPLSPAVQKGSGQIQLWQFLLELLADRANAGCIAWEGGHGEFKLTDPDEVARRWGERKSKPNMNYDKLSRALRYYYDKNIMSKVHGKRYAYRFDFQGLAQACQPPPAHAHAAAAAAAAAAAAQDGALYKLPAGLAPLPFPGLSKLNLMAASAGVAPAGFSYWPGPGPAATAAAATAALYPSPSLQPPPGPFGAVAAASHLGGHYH
How it was run: as §1

ETV5 = ETV5 (Homo sapiens, UniProt P41161 1-510); conditions: protein: recombinant; tags: N-terminal GST; dsDNA, one strand shown
Chain of ETV5 (P41161 whole entry): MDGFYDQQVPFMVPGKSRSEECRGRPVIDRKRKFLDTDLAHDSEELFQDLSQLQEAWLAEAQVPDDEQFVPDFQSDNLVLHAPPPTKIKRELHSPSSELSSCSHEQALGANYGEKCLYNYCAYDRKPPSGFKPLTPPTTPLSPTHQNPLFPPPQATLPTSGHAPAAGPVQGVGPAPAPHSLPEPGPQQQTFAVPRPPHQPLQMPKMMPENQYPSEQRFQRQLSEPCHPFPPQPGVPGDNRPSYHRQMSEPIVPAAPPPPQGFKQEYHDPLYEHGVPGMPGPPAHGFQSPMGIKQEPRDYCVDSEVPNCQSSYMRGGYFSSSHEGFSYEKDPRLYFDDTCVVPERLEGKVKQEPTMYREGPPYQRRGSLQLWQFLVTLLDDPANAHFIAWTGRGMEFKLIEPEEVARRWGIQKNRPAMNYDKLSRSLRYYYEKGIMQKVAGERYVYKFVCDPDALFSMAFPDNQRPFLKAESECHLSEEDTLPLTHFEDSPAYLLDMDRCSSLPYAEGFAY
How it was run: as §1

HSF1 = HSF1 (Homo sapiens, UniProt Q00613 1-529); conditions: protein: recombinant; tags: N-terminal GST; chain copies: 3; dsDNA, one strand shown
Chain of HSF1 (Q00613 whole entry): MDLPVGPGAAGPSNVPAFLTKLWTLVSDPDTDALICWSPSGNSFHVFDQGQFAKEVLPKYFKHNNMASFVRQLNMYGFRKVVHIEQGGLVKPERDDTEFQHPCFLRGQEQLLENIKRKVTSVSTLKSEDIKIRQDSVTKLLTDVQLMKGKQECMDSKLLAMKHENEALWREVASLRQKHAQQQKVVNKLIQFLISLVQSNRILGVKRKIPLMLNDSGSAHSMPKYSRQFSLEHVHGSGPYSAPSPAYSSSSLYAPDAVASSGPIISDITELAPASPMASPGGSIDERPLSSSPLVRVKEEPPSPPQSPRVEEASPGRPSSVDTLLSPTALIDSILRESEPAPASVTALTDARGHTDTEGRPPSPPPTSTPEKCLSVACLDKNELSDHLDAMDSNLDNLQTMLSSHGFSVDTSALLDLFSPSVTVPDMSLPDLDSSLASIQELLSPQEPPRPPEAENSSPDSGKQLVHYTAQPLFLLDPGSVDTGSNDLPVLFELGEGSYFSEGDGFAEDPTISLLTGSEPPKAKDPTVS
How it was run: as §1

SPIC = target: T8, SPIC (Homo sapiens, UniProt Q8N5J4 1-248); conditions: protein: recombinant; tags: N-terminal GST; dsDNA, one strand shown
T8 sequence: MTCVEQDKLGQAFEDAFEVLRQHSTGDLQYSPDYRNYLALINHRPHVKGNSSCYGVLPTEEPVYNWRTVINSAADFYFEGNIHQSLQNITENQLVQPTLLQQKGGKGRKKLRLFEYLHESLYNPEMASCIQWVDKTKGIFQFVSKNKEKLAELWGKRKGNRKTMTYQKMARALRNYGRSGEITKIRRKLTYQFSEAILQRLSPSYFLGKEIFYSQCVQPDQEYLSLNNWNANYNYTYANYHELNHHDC
How it was run: as §1

ELF4 = ELF4 (Homo sapiens, UniProt Q99607 1-663); conditions: protein: recombinant; tags: N-terminal GST; dsDNA, one strand shown
Chain of ELF4 (Q99607 whole entry): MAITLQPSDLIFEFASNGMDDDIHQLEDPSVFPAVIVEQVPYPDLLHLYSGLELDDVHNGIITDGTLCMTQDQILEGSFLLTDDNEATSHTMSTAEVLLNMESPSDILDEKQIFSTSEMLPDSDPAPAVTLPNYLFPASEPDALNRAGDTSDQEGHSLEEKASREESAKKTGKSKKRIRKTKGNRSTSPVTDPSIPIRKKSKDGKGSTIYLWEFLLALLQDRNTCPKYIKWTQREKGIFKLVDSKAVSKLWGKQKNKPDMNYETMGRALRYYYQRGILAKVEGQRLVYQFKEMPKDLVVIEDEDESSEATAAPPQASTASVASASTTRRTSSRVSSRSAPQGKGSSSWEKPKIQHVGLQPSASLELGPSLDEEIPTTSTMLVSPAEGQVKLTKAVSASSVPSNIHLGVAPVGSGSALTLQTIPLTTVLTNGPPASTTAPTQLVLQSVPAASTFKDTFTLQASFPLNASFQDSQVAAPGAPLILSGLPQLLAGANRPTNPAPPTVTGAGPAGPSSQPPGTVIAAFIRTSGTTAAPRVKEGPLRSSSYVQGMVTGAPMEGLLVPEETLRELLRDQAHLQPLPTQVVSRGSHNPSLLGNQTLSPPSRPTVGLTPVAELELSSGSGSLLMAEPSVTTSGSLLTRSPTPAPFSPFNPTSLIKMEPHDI
How it was run: as §1

ELK4 = target: T9, ELK4 (Homo sapiens, UniProt P28324-2 1-405); conditions: protein: recombinant; tags: N-terminal GST; dsDNA, one strand shown
T9 sequence: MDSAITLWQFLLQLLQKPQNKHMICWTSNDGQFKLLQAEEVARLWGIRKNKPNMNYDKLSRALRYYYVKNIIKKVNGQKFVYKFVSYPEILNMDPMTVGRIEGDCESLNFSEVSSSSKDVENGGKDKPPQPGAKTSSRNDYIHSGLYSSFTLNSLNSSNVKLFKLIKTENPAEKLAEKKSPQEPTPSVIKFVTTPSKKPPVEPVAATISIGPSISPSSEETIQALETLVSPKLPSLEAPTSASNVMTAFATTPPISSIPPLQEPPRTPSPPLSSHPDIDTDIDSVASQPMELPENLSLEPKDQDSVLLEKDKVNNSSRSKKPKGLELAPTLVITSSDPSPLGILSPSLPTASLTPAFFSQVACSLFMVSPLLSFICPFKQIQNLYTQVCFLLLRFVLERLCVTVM
How it was run: as §1

ETV2 = target: T10, ETV2 (Homo sapiens, UniProt O00321 1-342); conditions: protein: recombinant; tags: N-terminal GST; dsDNA, one strand shown
T10 sequence: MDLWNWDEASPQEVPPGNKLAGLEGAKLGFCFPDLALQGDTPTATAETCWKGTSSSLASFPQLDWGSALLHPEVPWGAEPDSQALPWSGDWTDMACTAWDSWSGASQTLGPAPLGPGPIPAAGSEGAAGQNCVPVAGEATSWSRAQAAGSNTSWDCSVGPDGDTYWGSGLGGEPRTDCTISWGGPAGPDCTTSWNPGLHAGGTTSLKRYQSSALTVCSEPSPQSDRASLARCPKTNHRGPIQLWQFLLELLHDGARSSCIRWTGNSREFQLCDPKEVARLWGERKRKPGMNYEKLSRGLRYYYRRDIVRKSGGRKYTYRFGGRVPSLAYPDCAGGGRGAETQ
How it was run: as §1

CRX = CRX (Homo sapiens, UniProt O43186 1-299); conditions: protein: recombinant; tags: N-terminal GST; dsDNA, one strand shown
Chain of CRX (O43186 whole entry): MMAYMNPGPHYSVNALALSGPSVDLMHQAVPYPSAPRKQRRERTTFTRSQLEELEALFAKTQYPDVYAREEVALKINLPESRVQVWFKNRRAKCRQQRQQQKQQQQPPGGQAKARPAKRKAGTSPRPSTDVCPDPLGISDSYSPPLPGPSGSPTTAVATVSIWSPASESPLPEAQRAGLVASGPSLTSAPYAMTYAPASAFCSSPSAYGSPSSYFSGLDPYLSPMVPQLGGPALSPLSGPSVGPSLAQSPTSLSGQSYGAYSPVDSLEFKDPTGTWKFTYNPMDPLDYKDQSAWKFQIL
How it was run: as §1

ETV1 = ETV1 (Homo sapiens, UniProt P50549 1-477); conditions: protein: recombinant; tags: N-terminal GST; dsDNA, one strand shown
Chain of ETV1 (P50549 whole entry): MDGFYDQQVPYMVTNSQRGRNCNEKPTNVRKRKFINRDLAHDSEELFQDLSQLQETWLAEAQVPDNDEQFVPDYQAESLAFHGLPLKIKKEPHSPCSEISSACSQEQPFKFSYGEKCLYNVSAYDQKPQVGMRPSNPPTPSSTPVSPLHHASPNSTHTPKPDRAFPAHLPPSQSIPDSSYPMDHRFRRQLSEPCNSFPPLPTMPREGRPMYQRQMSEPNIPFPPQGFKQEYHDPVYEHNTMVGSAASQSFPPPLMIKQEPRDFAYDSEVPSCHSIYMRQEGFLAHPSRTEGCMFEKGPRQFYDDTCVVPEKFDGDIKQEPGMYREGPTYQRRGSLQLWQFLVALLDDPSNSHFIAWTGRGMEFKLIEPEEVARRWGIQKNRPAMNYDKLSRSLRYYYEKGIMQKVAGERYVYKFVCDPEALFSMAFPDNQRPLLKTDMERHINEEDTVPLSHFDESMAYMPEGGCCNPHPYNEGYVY
How it was run: as §1

| Sequence | binding signal (FLI1) | binding signal (ELK1) | binding signal (GABPA) | binding signal (ERG) | binding signal (ELF1) | binding signal (EHF) | binding signal (SPI1) | binding signal (SPIB) | binding signal (ELK3) | binding signal (FEV) | binding signal (ETV5) | binding signal (HSF1) | binding signal (SPIC) | binding signal (ELF4) | binding signal (ELK4) | binding signal (ETV2) | binding signal (CRX) | binding signal (ETV1) |
| --- | --- | --- | --- | --- | --- | --- | --- | --- | --- | --- | --- | --- | --- | --- | --- | --- | --- | --- |
| GTCTAA | 1.05 fold enrichment (6-mer frequency, TF over GST control) | 1.03 fold enrichment (6-mer frequency, TF over GST control) | 1.14 fold enrichment (6-mer frequency, TF over GST control) | 1.09 fold enrichment (6-mer frequency, TF over GST control) | 1.09 fold enrichment (6-mer frequency, TF over GST control) | 1.02 fold enrichment (6-mer frequency, TF over GST control) | 1.08 fold enrichment (6-mer frequency, TF over GST control) | 1.09 fold enrichment (6-mer frequency, TF over GST control) | 1.12 fold enrichment (6-mer frequency, TF over GST control) | 1.03 fold enrichment (6-mer frequency, TF over GST control) | 1.01 fold enrichment (6-mer frequency, TF over GST control) | 1.03 fold enrichment (6-mer frequency, TF over GST control) | 1.11 fold enrichment (6-mer frequency, TF over GST control) | 1.13 fold enrichment (6-mer frequency, TF over GST control) | 1.14 fold enrichment (6-mer frequency, TF over GST control) | 1.06 fold enrichment (6-mer frequency, TF over GST control) | 1.33 fold enrichment (6-mer frequency, TF over GST control) | 1.11 fold enrichment (6-mer frequency, TF over GST control) |
| TTAGAA | 1 fold enrichment (6-mer frequency, TF over GST control) | 1.02 fold enrichment (6-mer frequency, TF over GST control) | 1.01 fold enrichment (6-mer frequency, TF over GST control) | 1.05 fold enrichment (6-mer frequency, TF over GST control) | 1.14 fold enrichment (6-mer frequency, TF over GST control) | 1.14 fold enrichment (6-mer frequency, TF over GST control) | 1.13 fold enrichment (6-mer frequency, TF over GST control) | 1.03 fold enrichment (6-mer frequency, TF over GST control) | 1.06 fold enrichment (6-mer frequency, TF over GST control) | 1.02 fold enrichment (6-mer frequency, TF over GST control) | 1.01 fold enrichment (6-mer frequency, TF over GST control) | 1.93 fold enrichment (6-mer frequency, TF over GST control) | 1.25 fold enrichment (6-mer frequency, TF over GST control) | 1.04 fold enrichment (6-mer frequency, TF over GST control) | 1.1 fold enrichment (6-mer frequency, TF over GST control) | 1.13 fold enrichment (6-mer frequency, TF over GST control) | 2.08 fold enrichment (6-mer frequency, TF over GST control) | 1.11 fold enrichment (6-mer frequency, TF over GST control) |
